Bioassay records (PubChem)
PolyA inh = yeast polyadenylation inhibition; S. cerevisiae SKY197-pL101 polyadenylation reporter, beta-gal luminescence; efflux-impaired pdr1/pdr3 knockout yeast; score 100 = 6 SD above DMSO; activity score, % at 12 µM; 0.02% of 300,000 active; AID 1875;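 active means lowest replicate activity score at least 50, where 100 means six control SD above control mean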;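 further: yeast exposed to compound for 9 h at 30 °C; higher score means more reporter readthrough which indicates perturbed polyadenylation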
NALP1 inh = blocks the NALP1 inflammasome reconstituted in yeast; S. cerevisiae NALP1/ASC/caspase-1 growth, X-gal OD620, 72 h; inhibition, % at 10 µM; 0.61% of 280,000 active; AID 2071; in the data active means inhibition mostly above about 24%, no sharp cut-off; inactive means mostly below about 32%
Mot1-301 SUMO = blocks SUMOylation pathway, rescuing yeast Mot1-301 growth; S. cerevisiae Mot1-301 growth rescue, ATP luminescence, 38.5C; percent above DMSO median, 100 means doubled; 1% of 320,000 active; growth rescue, % at 18.8 µM;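 active means every valid replicate shows activation above 250% relative to neutral control wells; inactive means the rest, any valid replicate at or below 250%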;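 further: OY570 slx delta 5 strain wells were the positive control but not used for scaling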
NALP3 yeast inh = blocks the NALP3 inflammasome reconstituted in yeast; inhibition, % at 10 µM; 0.39% of 330,000 active; Yeast reconstituted NLRP3/ASC/caspase-1, beta-gal luminescence, 24 h; AID 2825;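 active means inhibition of 50% or more; inactive means inhibition below 50%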;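 further: plate controls were induced DMSO wells for no effect and uninduced yeast grown without galactose for full effect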
The depositor's hits bear a star; i = inactive; . = no result shown. Compounds with a hit are over-represented: about 1.8% of the library has one in this group of screens.

SMILES	PolyA inh	NALP1 inh	Mot1-301 SUMO	NALP3 yeast inh
CCC(CC)C(=O)Nc1nnc(SCC(=O)NC(C)(C)C)s1	7.5	11.1	923.6*	10.0
c1ccc(-c2sc3ccccc3c2-c2ccc(OCCN3CCCC3)cc2)cc1	.	.	297.6*	36.0
COc1ccc(Cl)cc1NC(=O)CN1CCN(S(=O)(=O)N2CCOCC2)CC1	-16.0	-0.6	291.4*	10.7
COc1ccc(CCNC(=S)N2CCN(S(=O)(=O)c3cccc(F)c3)CC2)cc1	-0.2	.	350.6*	0.0
COc1ccc(S(=O)(=O)N2CCN(C(=O)COc3ccc4c(C)cc(=O)oc4c3)CC2)cc1	.	14.9	-9.5	.
CCOC(=O)C1(Cc2ccccc2C)CCCN(C(=O)CCc2cccnc2)C1 (stereo unspecified)	-11.1	6.5	781.7*	15.8
COc1ccc(Cl)cc1NC(=O)CN(C)CC(=O)Nc1ccccc1N1CCOCC1	8.8	-3.7	-14.8	20.4
O=C(O)CSC(C(=O)Nc1ccc(Br)cc1)c1ccccc1 (stereo unspecified)	-11.9	18.8	12.4	-10.3
CCCn1c(/C=C/c2ccco2)nc2ccccc21	-1.4	35.7	10.9	-14.5
COc1ccccc1NC(=O)C1CCN(c2ncccn2)CC1	6.7	25.2*	-18.1	17.4
Cc1c(C(=O)/C=C/N(C)C)nnn1-c1ccc(Cl)c(Cl)c1	-2.8	-1.4	-1.7	19.9
Cc1ccc(OCC(=O)N2CCOCC2)cc1C	-3.9	27.6	-1.9	-3.0
CSCCC(NC(=O)c1ccccc1)C(=O)N1CCN(C(=O)c2ccccc2)CC1 (stereo unspecified)	.	.	-14.9	-3.3
CCCNC(=O)c1nnsc1S(=O)c1ccc(Cl)cc1 (stereo unspecified)	1.5	103.0*	.	41.1
COc1ccc(CNC(=O)CN2CCN(S(=O)(=O)c3cccs3)CC2)cc1OC	-1.0	35.3*	.	-3.7
NC(=S)NC1CCS(=O)(=O)C1 (stereo unspecified)	12.8	3.2	3.7	11.2
O=[N+]([O-])c1cnccc1Nc1ccccc1	-11.9	33.4*	3.2	6.8
CCN1CCN(CC(=O)N2N=C(c3ccc(OC)cc3)CC2c2ccc(OC)cc2)C(=O)C1=O (stereo unspecified)	-4.0	20.0*	7.9	-4.1
COCCn1cc(C(=S)N2CCCCC2)c2ccccc21	-18.3	-2.9	8.1	22.7
Cc1ccc(-c2nnc(N(C)C(=O)c3cccnc3)s2)cc1	12.1	41.2*	1.9	37.4
CC(C)(C)c1ccc(C(=O)c2c[nH]c(C(=O)NCCCn3ccnc3)c2)cc1	10.4	-3.5	324.3*	-3.3
O=C(c1ccc(S(=O)(=O)c2cccc(Cl)c2)c([N+](=O)[O-])c1)N1CCN(c2ccccn2)CC1	-14.1	1.9	-16.6	0.8
O=C(NC1CCCCC1)c1ccc(COc2ccccc2)o1	-12.2	.	-1.9	35.0
CCc1cc2cc3c(cc2nc1SCC(=O)OC(C)C)OCO3	-25.0	4.8	213.7	13.2
COC(=O)C1CCN(C(=O)CSc2nnc(-c3ccncc3)o2)CC1	-9.9	33.0	312.0*	11.6
SMILES	PolyA inh	NALP1 inh	Mot1-301 SUMO	NALP3 yeast inh
CN(C)c1ccc(C=C2C(=O)OC(C)(C(C)(C)C)OC2=O)cc1 (stereo unspecified)	2.3	20.9	311.3*	17.0
COC(=O)Nc1ccc(Oc2ccccc2)cc1	-36.7	6.9	278.1*	36.2
O=C1CC(c2ccco2)CC(O)=C1C=NCCO (stereo unspecified)	13.6	9.9	-7.5	19.7
COC(=O)c1c(N2C(=O)CC(Sc3ccccc3C(=O)O)C2=O)sc(C)c1C (stereo unspecified)	-8.2	21.5*	-13.4	1.3
CCCSc1nnc(CN2CCOCC2)n1C	-0.9	.	.	-14.1
Cc1ccc(C(=O)c2ccc(C)cc2)cc1	7.9	13.1	28.1	3.1
CN(C)c1ccc(C2Nc3cccc4cccc(c34)N2)cc1	16.4	39.3*	-17.9	13.9
O=C(Nc1ccc(Cl)cn1)Nc1ccc(Cl)cn1	-6.5	30.3*	0.5	19.1
CC1(C)Cc2nc3sc4c(NCCO)ncnc4c3cc2CS1	1.9	30.6*	-12.3	6.1
COc1ccc(NC(=S)Nc2ccc(Oc3ccccc3)cc2)cc1	-4.5	19.1	276.8*	33.1
CCC(=O)N1c2ccc(S(=O)(=O)N3CCN(CC)CC3)cc2CC1C (stereo unspecified)	14.1	-1.0	4.7	0.9
N#Cc1c(NC(=O)c2ccc(Cn3cc(Br)cn3)o2)sc2c1CCCCC2	-2.8	5.8	9.2	14.0
